Sampled rows, rich in hits. Any-hit rate of the full collection: about 7.4%.
SMN2 splice up: enhancers of SMN2 splice variant expression | Potency, µM (doses to about 46.1 µM), hits mostly activators | HEK293 SMN2-luciferase splicing reporter, luminescence, 30-36 h | actives 2.8% (n = 210,000); further: nearly all actives have a fitted effect of over 55% in size
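HEK293 cells carry an SMN2 minigene-luciferase reporter in which exon 7 inclusion puts luciferase in frame. Cells were seeded at 2000 cells/well, attached for 10-12 hours, then exposed to compounds for 30-36 hours at 37C before ONE-Glo luminescence.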
ELG1 genotox: inducers of genotoxicity in HEK293T ELG1-luciferase cells. HEK293T ELG1-luciferase reporter, luminescence, 16 h. Potency, µM (doses to about 46 µM), hits mostly activators. actives 1.3% (n = 330,000). AID 504466; further: nearly all actives have a fitted effect of over 60% in size
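DMSO vehicle served as control against compound-treated ELG1-luciferase HEK293T cells; exposure lasted 16 hr at 37 °C and 5% CO2, followed by ONE-Glo luminescence detection after 30 min.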
Rab9 prom act: activates the Rab9 promoter | Huh7 Rab9 promoter-luciferase reporter, luminescence, 24 h | Potency, µM (top dose mostly 9.22 µM), actives largely listed as activators | actives 2.8% (n = 320,000) | AID 485297; further: nearly all actives have a fitted effect of over 60% in size
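Stable Rab9-luc Huh7, 1500 cells/well, 2 h settle; cmpd in DMSO, 24 h, 37 °C/5% CO2; luciferase reagent 10 min RT; luminescence.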
NPC1 promoter act: activators of NPC1 promoter; actives 2.4% (n = 320,000); Huh7 NPC1 promoter luciferase reporter, 24 h; Potency, µM (titrated, usually from 9.22 µM), hits mostly activators; further: nearly all actives have a fitted effect of over 60% in size
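Luciferase expression driven by the NPC1 promoter was measured in stably transfected Huh7 cells after a 24 h compound incubation, using a luciferase reagent and a luminescence read.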
FLuc modulator: inhibits or activates purified firefly luciferase, miR-21 counter-screen. actives 6.9% (n = 360,000). Potency, µM (series often up to 57.5 µM), most hits filed as inhibitors. AID 588342. P08659. purified FLuc, Km substrates, luminescence inhibition; further: nearly all actives have a fitted effect of over 55% in size
Target sequence (P08659 whole entry, looked up): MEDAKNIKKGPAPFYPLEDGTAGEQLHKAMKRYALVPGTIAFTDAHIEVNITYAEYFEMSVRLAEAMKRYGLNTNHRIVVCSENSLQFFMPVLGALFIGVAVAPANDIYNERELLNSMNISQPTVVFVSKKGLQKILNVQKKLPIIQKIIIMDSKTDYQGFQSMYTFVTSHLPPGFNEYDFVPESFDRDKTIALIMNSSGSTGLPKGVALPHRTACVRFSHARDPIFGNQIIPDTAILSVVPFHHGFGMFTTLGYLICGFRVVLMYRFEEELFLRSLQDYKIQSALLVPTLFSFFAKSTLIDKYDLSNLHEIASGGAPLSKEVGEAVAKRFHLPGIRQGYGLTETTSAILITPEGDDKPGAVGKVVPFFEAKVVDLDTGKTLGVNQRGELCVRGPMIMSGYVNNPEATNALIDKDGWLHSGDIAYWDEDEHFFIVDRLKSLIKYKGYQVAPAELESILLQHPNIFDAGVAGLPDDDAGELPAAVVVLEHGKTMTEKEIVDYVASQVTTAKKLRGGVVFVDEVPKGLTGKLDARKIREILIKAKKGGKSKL
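Purified P. pyralis luciferase, 10 nM final, with Km-level 10 uM D-luciferin and 10 uM ATP in 50 mM Tris acetate pH 7.5, 10 mM Mg acetate, 0.01% Tween-20, 0.05% BSA; 6-point qHTS titration about 60 µM downward; luminescence read.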
Hits are given with their value; 0 = inactive; ? = inconclusive; - = not tested or not shown; [ ] = dose if it differs, or a comment. The call rests on the fitted dose curve; in most records, active means well fitted curve in the direction sought with a large enough effect; inconclusive means small, poorly fitted or top-dose-only effect, or another doubt; inactive means no such curve, though single readings can be large; an effect the other way counts as inactive or inconclusive.

SMILES | SMN2 splice up | ELG1 genotox | Rab9 prom act | NPC1 promoter act | FLuc modulator
COc1ccc(/C=C/C(=O)Nc2ccccc2C(=O)O)cc1OC | 0 | ? | 0.89µM | 1.4µM | 0.15µM
COc1ccc(NCC(=O)N/N=C(\C)c2cc3ccccc3o2)cc1 | 0 | 0 | 0 | 0 | 17µM
CC(C)N(C)C1CCN(S(=O)(=O)c2ccc3[nH]c(=O)ccc3c2)CC1 | - | - | - | - | 0
CCOc1ccc(/C=C/C(=O)c2c(O)c3ccccc3oc2=O)cc1 | 0 | 0 | 0 | 0 | 11µM
O=C(O)c1ccc(-c2nc3scc(-c4ccccc4)c3c(=O)[nH]2)cc1 | - | 0 | 0 | 0 | 9.5µM
O=C(COc1ccc2ccccc2c1Br)N1CCN(c2ccccn2)CC1 | 0 | 0 | 0 | 0 | 0
O=C(Nc1cc(Cl)ccc1O)c1cc(-c2ccc3c(c2)OCO3)on1 | ? | - | - | - | 0
Cc1cccc(NC(=O)CS(=O)(=O)c2nc(-c3ccccc3)cn2-c2cccc(Cl)c2)c1C | 0 | - | - | - | 0
CC(C)(C)C1CCC(OC(=O)CN2CCCCC2)CC1 (stereo unspecified) | - | 0 | 0 | 0 | 19µM
O=C1CC2(CCCC2)CC(=O)N1CCCCNCC1COc2ccccc2O1 (stereo unspecified) | 0 | - | - | - | -
O=C(c1cccc(F)c1)N1CCC[C@@]2(CCN(c3ccccc3)C2)C1 | 0 | - | - | - | -
Cc1c(Cl)sn(-c2ccc(Cl)cc2)c1=O | 0 | 0 | 0 | 0 | 8.5µM
Cc1ccc(C(=O)Nc2ccc3c(c2)OCCO3)c(C)c1 | - | ? | 0.0891µM | 0.0891µM | 0.301µM
COc1cc(OC)c(C(=O)Oc2ccc3c(c2)OCO3)cc1OC | 0 | 0 | 0 | 0 | 0
Nc1nc(Cl)nc2c1ncn2[C@@H]1O[C@H](CO)[C@H](O)[C@H]1O | 0 | - | - | - | -
O=C(Cc1c[nH]c2ccccc12)NCc1ccc(Cl)cc1Cl | 0 | 0 | 0 | 0 | 21µM
Cc1nc2nc(C)c(CCC(=O)NCc3ccccc3)c(C)n2n1 | 0 | - | - | - | 0
CCc1ccc(NC(=O)Cn2c(=O)n(CCCC(=O)NCc3ccccc3OC)c(=O)c3ccccc32)cc1 | 0 | - | - | - | 0
CCNC(=O)c1ccc(NS(=O)(=O)c2ccc3[nH]c(=O)[nH]c3c2)cc1 | - | 7.3µM | 3.5µM | 2.2µM | 15µM
CCOC(=O)c1cnc(SCC(=O)c2ccc3c(c2)OCCO3)nc1N | 0 | 0 | ? | 0 | 21.3µM
O=C(CCC(=O)c1cccs1)OCC(=O)c1ccccc1 | - | 0 | - | - | -
COc1ccc(Nc2ncccc2C(=O)O)cc1 | 0 | 14.6µM | ? | ? | 15.1µM
O=C(Cc1ccccc1[N+](=O)[O-])NCc1ccccc1Cl | ? | ? | 2.8µM | 3.5µM | 7.6µM
CCOc1ccc(NC(=O)CC2C(=O)N(c3cccc(C)c3)C(=O)N2Cc2ccco2)cc1 (stereo unspecified) | - | - | - | - | 0
O=C(NC(=S)Nc1cccc2c(O)cccc12)c1ccco1 | - | 0 | 0 | 0 | 21µM
SMILES | SMN2 splice up | ELG1 genotox | Rab9 prom act | NPC1 promoter act | FLuc modulator
O=C(Oc1ccccc1/C=C\C(=O)c1cc2ccccc2o1)c1cccc(F)c1 | 0 | ? | ? | 0 | 8.49µM
CCOc1ccc(NC(=O)c2ccc3c(=O)n4c(nc3c2)CCCCC4)cc1 | 0 | 0 | 0 | 0 | 0
COc1ccc(OCC(=O)NCC2(N3CCN(C)CC3)CCCCC2)cc1 | - | - | - | - | 0
c1ccc2oc(NC3=NCN(C4CCCCC4)CN3)nc2c1 | - | ? | ? | 2.5µM | ?
Clc1ccc(-c2cn3ncsc3n2)cc1 | 0 | - | - | - | 12µM
COc1ccc(/C=C2\SC(=S)NC2=O)cc1OS(=O)(=O)c1ccc(NC(C)=O)cc1 | 0 | 0 | 0 | 0 | 27µM
Fc1cccc(Cl)c1/C=N/Nc1ccccn1 | ? | 0 | 0 | 0 | 0
CN1C(=C2C(=O)OC(C)(C)OC2=O)Sc2ccccc21 | 0 | ? | 2.5µM | 3.5µM | 15µM
Cc1c(C(=O)NC2CCCC2)oc2ccccc12 | - | 0 | 0 | 0 | ?
O=C(O)CN1C(=O)/C(=C/c2ccsc2)SC1=S | 0 | 0 | 0 | 0 | 19µM
COc1cc(NS(C)(=O)=O)ccc1Nc1c2ccccc2nc2ccccc12 | 0 | ? | 0 | 0 | 12µM
O=C(O)c1cccc(-n2sc3ccccc3c2=O)c1 | - | 0 | 0 | 0 | ?
c1ccc(-c2csc3ncnc(NCc4ccccn4)c23)cc1 | - | 0 | 0 | 0 | 0
COc1cc(/C=C2/C(=O)N(c3ccc(Br)cc3)N=C2C)cc([N+](=O)[O-])c1O | - | 0 | 0 | 0 | ?
O=C(COC(=O)c1c(F)cccc1F)Nc1ccc2c(c1)OCO2 | - | 0 | 0 | 0 | 6.7µM
O=C(Nc1ccc(Br)cc1)Nc1ccccc1F | - | ? | 2.8µM | 1.6µM | 4.8µM
COc1ccc(NCc2cc3cc4c(cc3n(CC(=O)Nc3cc(C)ccc3C)c2=O)OCCO4)cc1 | - | - | - | - | 0
Nc1nc(-c2ccc3c(c2)OCCO3)c(CC(=O)O)s1 | - | 0 | 0 | 0 | ?
O=C(Oc1ccc2ccc(O)cc2c1)C1CCCCC1 | 0 | 0 | 0 | 0 | 17µM
COc1ccc(NC(=O)c2cc3ccccc3oc2=O)c(OC)c1 | - | ? | 2.8µM | 2.8µM | ?
O=C(CSc1oc(-c2ccc(F)cc2)nc1S(=O)(=O)c1ccccc1)NC1CCCCC1 | 0 | - | - | - | 0
CCOC(=O)c1ccccc1NC(=O)CSc1cn(CC(=O)N2CCCCC2)c2ccccc12 | - | - | - | - | 0
Cc1ccnc2c1ccc1ccccc12 | - | 0 | 0 | 0 | 17µM
Nc1c(O)ccc2c1C(=O)c1ccccc1C2=O | 0 | 0 | 0 | 0 | 17µM
C=CCCCCCCCCCCC/C=C/C(O)COC(C)=O (stereo unspecified) | 0 | - | - | - | -
SMILES | SMN2 splice up | ELG1 genotox | Rab9 prom act | NPC1 promoter act | FLuc modulator
CN(C)CCCNc1oc(-c2ccc(Cl)cc2)nc1C#N | 0 | 0 | 0 | 0 | 0
Cn1c(=O)c2c(nc(N3CCOCC3)n2Cc2cccc(Br)c2)n(C)c1=O | 0 | - | - | - | 0
CCOc1ccc(-n2ccnc2SCC(=O)Nc2cccc3ccccc23)cc1 | - | - | - | - | 0
O=C(CN1C(=O)CSc2ccc(S(=O)(=O)N3CCCCC3)cc21)NCc1ccc(F)cc1Cl | - | - | - | - | 0
COc1cc2c(C(=O)N3CCN(c4ccc(C)cc4)C(C)C3)cn(CC(C)C)c(=O)c2cc1OC (stereo unspecified) | 0 | - | - | - | 0
CCOc1ccc(C(=O)COC(=O)CNC(=O)C2CCCCC2)cc1 | - | 0 | 0 | 0 | 9.5µM
O=C(/C=C/c1ccc(Cl)cc1)c1cccnc1 | 0 | 0 | 0 | 0 | 21.3µM
COc1ccc(/C(N)=N/OC(=O)c2cccs2)cc1OC | - | 0 | 0 | 0 | 0
COc1ccc(C(=O)Nc2ccc3c(c2)Cc2ccccc2-3)cc1 | 0 | 0 | 0 | 0 | 0

Screens as filed in PubChem BioAssay.
